# Assay results from PubChem BioAssay (Tox21).
# Values without a mark were called inactive. Inconclusive results are not listed. Where a call stands in place of a potency, no number is given. Activity calls are given as the source filed them. Unless noted, calls follow the shape of the dose curve; as a rule, active = well fitted curve in the direction sought with a large enough effect in the repeat runs; inconclusive = weak or mixed curves; inactive = no such curve, though single readings can be large; an effect the other way counts as inactive or inconclusive.
# Columns and labels:
# [1] = qHTS assay for small molecule agonists of the p53 signaling pathway (AID 651631; calls by dose curve; also: nearly all actives have a fitted effect of over 15% in size; also: potency is read from the fitted curve at half-maximal effect)
# How it was run: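 Agonist mode screen using a stably integrated beta-lactamase gene under p53 response elements in HCT-116 cells. Compound exposure lasts 16 h at 37 °C; fluorescence intensity is measured following 2 h FRET substrate loading.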
# [2] = qHTS assay for small molecules that induce genotoxicity in human embryonic kidney cells expressing luciferase-tagged ATAD5 (AID 651632); also: nearly all actives have a fitted effect of over 15% in size
# How it was run: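 Cells were seeded at 2,000 per well, dosed with compound, and incubated 16 hr at 37C in 5% CO2. Luciferase activity was then quantified after a 30 min room-temperature incubation with Amplite.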
# [3] = qHTS assay for small molecules that induce genotoxicity in human embryonic kidney cells expressing luciferase-tagged ATAD5 - cell viability (AID 651634; calls by dose curve; also: nearly all actives have a fitted effect of over 25% in size)
# How it was run: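 Cells (HEK293T, luciferase-tagged ATAD5) are seeded at 2,000 per well, dosed with compound or DMSO vehicle, and incubated 15.5 hr at 37C and 5% CO2. CellTiter-Fluor is added for 30 min before fluorescence is measured.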
# [4] = qHTS assay for small molecule disruptors of the mitochondrial membrane potential - cell viability (AID 720634; calls by dose curve;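 also: human HepG2 liver cancer cells; series mostly up to about 83 µM; nearly all actives have a fitted effect of over 20% in size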)
# How it was run: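 Cytotoxicity was measured by ATP quantitation in HepG2 wells that had first been treated with compound for 1 hr and stained with m-MPI dye; CellTiter-Glo incubation was 30 min at room temperature.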
# [5] = qHTS assay to test for compound auto fluorescence at 590 nm (red) in HepG2 cells (AID 720674)
# How it was run: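 1 hr compound incubation on HepG2 cells, 37 C, 5% CO2; plate read ex 540 nm / em 590 nm; intensities reported as Rose Bengal sodium equivalents.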
# [6] = qHTS assay to test for compound auto fluorescence at 535 nm (green) in HepG2 cells (AID 720675)
# [7] = qHTS assay to test for compound auto fluorescence at 460 nm (blue) in HEK293 cells (AID 720678)
# How it was run: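 Blue read-out at excitation 405 nm and emission 460 nm follows overnight compound exposure of HEK293 cells at 37C in 5% CO2. Activity is given as auto fluorescence equivalency to triamterene.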
# [8] = qHTS assay to test for compound auto fluorescence at 590 nm (red) in HEK293 cells (AID 720679)
# How it was run: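 Red channel, Ex/Em 540/590nm; signal expressed as equivalency to Rose Bengal sodium. HEK293, 2,000 cells/well, 10% dialyzed FBS; 23 nL compound pinned after 4-5 hr attachment; overnight 37C/5% CO2 before reading.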
# [9] = qHTS assay to test for compound auto fluorescence at 535 nm (green) in HEK293 cells (AID 720680)
# [10] = qHTS assay to test for compound auto fluorescence at 460 nm (blue) in HEK293 cell free culture (AID 720681)
# How it was run: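 Blue fluorescence (Ex 405/Em 460 nm, triamterene-equivalent) was read immediately after pin transfer of compound or DMSO into medium (DMEM, 10% FBS) without cells.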
# [11] = qHTS assay to test for compound auto fluorescence at 535 nm (green) in HEK293 cell free culture (AID 720682)
# How it was run: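 No cells present: wells hold DMEM supplemented with 10% FBS, into which compound or vehicle is pinned. Green emission is then recorded (485 nm excitation, 535 nm emission) and scaled to fluorescein.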
# [12] = qHTS assay to test for compound auto fluorescence at 590 nm (red) in HEK293 cell free culture (AID 720683)
# How it was run: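 Red-channel autofluorescence of compounds in culture medium (DMEM, 10% FBS), no cells, measured at 540/590 nm. Rose Bengal sodium is the reference fluorophore for equivalence.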
# [13] = qHTS assay to test for compound auto fluorescence at 590 nm (red) in HepG2 cell free culture (AID 720684)
# How it was run: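 No cells present: MEM + 10% FBS only. Compound pinned in, red label read (540/590 nm). Activity = fluorescence equivalent to Rose Bengal sodium.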
# [14] = qHTS assay to test for compound auto fluorescence at 460 nm (blue) in HepG2 cell free culture (AID 720685)
# How it was run: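 Cell-free plates of MEM plus 10% FBS received 23 nL compound or DMSO vehicle; blue-channel (405/460 nm) intensity scored against triamterene as reference fluorophore.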
# [15] = qHTS assay to test for compound auto fluorescence at 535 nm (green) in HepG2 cell free culture (AID 720686)
# [16] = qHTS assay to test for compound auto fluorescence at 460 nm (blue) in HepG2 cells (AID 720687)
# How it was run: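 Blue-channel autofluorescence (Ex/Em 405/460 nm, triamterene-equivalent) was measured after 1 hr compound exposure at 37 C, 5% CO2. Cells were HepG2, plated overnight at 37 C in MEM plus 10% FBS.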
# [17] = target: Glucocorticoid receptor (Homo sapiens) (UniProt P04150); assay: qHTS assay to identify small molecule agonists of the glucocorticoid receptor (GR) signaling pathway (AID 720691; active = well fitted activation curve with a large enough effect in the signal ratio in the repeat runs, not every such curve was filed as active; the % refers to the signal ratio)
# Sequence of Glucocorticoid receptor (Homo sapiens) (P04150 whole entry, looked up): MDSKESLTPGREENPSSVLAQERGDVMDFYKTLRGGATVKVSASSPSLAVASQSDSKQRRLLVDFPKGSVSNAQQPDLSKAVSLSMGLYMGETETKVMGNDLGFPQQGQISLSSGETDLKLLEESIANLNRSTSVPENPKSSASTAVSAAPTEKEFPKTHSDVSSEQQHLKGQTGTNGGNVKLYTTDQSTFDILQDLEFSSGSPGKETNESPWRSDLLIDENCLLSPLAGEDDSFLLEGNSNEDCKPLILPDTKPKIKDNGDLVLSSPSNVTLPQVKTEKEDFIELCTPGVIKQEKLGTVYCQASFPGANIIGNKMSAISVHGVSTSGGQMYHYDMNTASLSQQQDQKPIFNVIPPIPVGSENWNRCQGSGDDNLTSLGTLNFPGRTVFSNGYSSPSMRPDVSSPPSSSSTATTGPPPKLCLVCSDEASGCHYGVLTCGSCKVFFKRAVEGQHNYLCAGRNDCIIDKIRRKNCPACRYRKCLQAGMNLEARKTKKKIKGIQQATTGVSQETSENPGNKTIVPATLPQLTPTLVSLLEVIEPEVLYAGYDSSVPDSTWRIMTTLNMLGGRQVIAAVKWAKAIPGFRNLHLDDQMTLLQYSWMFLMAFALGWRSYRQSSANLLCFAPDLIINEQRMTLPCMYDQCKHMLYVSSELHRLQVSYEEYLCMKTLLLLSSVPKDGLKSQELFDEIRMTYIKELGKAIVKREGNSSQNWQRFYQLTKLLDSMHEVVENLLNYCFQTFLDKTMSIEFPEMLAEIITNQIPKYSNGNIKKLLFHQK
# How it was run: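 Steps: seed GR-bla HeLa cells, incubate 4 h at 37 C/5% CO2; pin-transfer DMSO-dissolved compounds; incubate 18 h at 37 C; add LiveBLAzer B/G FRET substrate; after 2 h at room temperature, measure fluorescence.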
# [18] = qHTS assay for small molecule agonists of the p53 signaling pathway - cell viability (AID 651633; calls by dose curve; also: nearly all actives have a fitted effect of over 30% in size; also: potency is read from the fitted curve at half-maximal effect)
# How it was run: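 Viability counter-read: CellTiter-Glo luminescence (30 min, room temperature) in the same p53RE-bla plates. These plates had been exposed to compounds for 16 h at 37 C.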
# [19] = target: Glucocorticoid receptor (Homo sapiens) (UniProt P04150); assay: qHTS assay to identify small molecule antagonists of the glucocorticoid receptor (GR) signaling pathway (AID 720692; active = well fitted inhibition curve with a large enough effect in the signal ratio in the repeat runs, not every such curve was filed as active; the % refers to the signal ratio)
# How it was run: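 Antagonism was scored as loss of dexamethasone-driven (5 nM final) reporter signal in HeLa cells bearing a glucocorticoid response element–beta-lactamase construct, after 18 h compound exposure at 37 C and 2 h FRET substrate loading.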
# [20] = qHTS assay for small molecule disruptors of the mitochondrial membrane potential (AID 720635)
# How it was run: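 Mitochondrial membrane potential tracked with Mito-MPS dye, red aggregates (ex 540/em 590 nm) against green monomers (ex 490/em 535 nm). Compound treatment 1 hr at 37C, dye 30 min in HepG2.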
smiles,measurement,setting,value
CCCCC1C(=O)N(c2ccccc2)N(c2ccc(O)cc2)C1=O (configuration not stated),Potency,[1],12.7 µM (active)
same,Potency,[2],inactive
same,Potency,[3],inactive
same,Potency,[4],inactive
same,"fluorescence, relative to Rose Bengal",[5],-0.0374% [at 18.6 µM]
same,"fluorescence, % of fluorescein control",[6],-0.0204% [at 18.6 µM]
same,"fluorescence, % of triamterene",[7],-0.133% [at 18.6 µM]
same,"fluorescence, % of fluorescent control",[8],-0.0017% [at 18.6 µM]
same,"fluorescence, % of fluorescein",[9],-0.124% [at 18.6 µM]
same,"fluorescence, % of fluorescent control",[10],-0.0788% [at 18.6 µM]
same,activity change,[11],-0.39% [at 18.6 µM]
same,"fluorescence, % of fluorescent control",[12],0.0102% [at 18.6 µM]
same,"fluorescence, % of Rose Bengal",[13],-0.239% [at 18.6 µM]
same,"fluorescence, % of fluorescent control",[14],-0.111% [at 18.6 µM]
same,"fluorescence, % of fluorescein control",[15],-0.17% [at 18.6 µM]
same,"fluorescence, % of fluorescent control",[16],-0.0848% [at 18.6 µM]
same,Potency,[17],inactive
CC(Cl)C(Cl)Cl (configuration not stated),Potency,[2],inactive
same,Potency,[18],inactive
same,Potency,[3],inactive
same,Potency,[4],inactive
same,outcome,[5],inactive
same,outcome,[6],inactive
same,Potency,[7],inactive
same,outcome,[8],inactive
same,outcome,[9],inactive
same,Potency,[10],inactive
same,outcome,[11],inactive
same,outcome,[12],inactive
same,outcome,[13],inactive
same,Potency,[14],inactive
same,outcome,[15],inactive
same,Potency,[16],inactive
same,Potency,[17],inactive
same,Potency,[19],inactive
CC[C@@H]([C@H](C)O)n1ncn(-c2ccc(N3CCN(c4ccc(OC[C@@H]5CO[C@@](Cn6cncn6)(c6ccc(F)cc6F)C5)cc4)CC3)cc2)c1=O,Potency,[1],inactive
same,Potency,[2],inactive
same,Potency,[18],29.8 µM (active)
same,Potency,[4],inactive
same,outcome,[5],inactive
same,outcome,[6],inactive
same,Potency,[7],inactive
same,outcome,[8],inactive
same,outcome,[9],inactive
same,outcome,[11],inactive
same,outcome,[12],inactive
same,outcome,[13],inactive
same,Potency,[14],inactive
same,outcome,[15],inactive
same,Potency,[17],inactive
C(=C\c1ccccc1)/CN1CCN(C(c2ccccc2)c2ccccc2)CC1,Potency,[1],inactive
same,Potency,[18],inactive
same,Potency,[3],inactive
same,Potency,[4],inactive
same,Potency,[20],inactive
same,"fluorescence, relative to Rose Bengal",[5],-0.246% [at 18.6 µM]
same,"fluorescence, % of fluorescein control",[6],0.0028% [at 18.6 µM]
same,"fluorescence, % of triamterene",[7],0.048% [at 18.6 µM]
same,"fluorescence, % of fluorescent control",[8],0.417% [at 18.6 µM]
same,"fluorescence, % of fluorescein",[9],0.011% [at 18.6 µM]
same,"fluorescence, % of fluorescent control",[10],0.0548% [at 18.6 µM]
same,activity change,[11],-0.0228% [at 18.6 µM]
same,"fluorescence, % of fluorescent control",[12],-0.0283% [at 18.6 µM]
same,"fluorescence, % of fluorescent control",[14],0.108% [at 18.6 µM]
same,"fluorescence, % of fluorescein control",[15],0.012% [at 18.6 µM]
same,"fluorescence, % of fluorescent control",[16],0.0775% [at 18.6 µM]
O=Cc1c(Cl)cccc1Cl,Potency,[2],inactive
same,Potency,[18],inactive
same,Potency,[3],inactive
same,Potency,[4],inactive
same,outcome,[5],inactive
same,outcome,[6],inactive
same,Potency,[7],inactive
same,outcome,[8],inactive
same,outcome,[9],inactive
same,Potency,[10],inactive
same,outcome,[11],inactive
same,outcome,[12],inactive
same,outcome,[13],inactive
same,Potency,[14],inactive
same,outcome,[15],inactive
same,Potency,[16],inactive
same,Potency,[17],inactive
same,Potency,[19],inactive
C[N+]1(C)CCC(=C(c2ccccc2)c2ccccc2)CC1,Potency,[1],inactive
same,Potency,[2],inactive
same,Potency,[18],inactive
same,Potency,[4],inactive
same,"fluorescence, relative to Rose Bengal",[5],-0.257% [at 18.6 µM]
same,"fluorescence, % of fluorescein control",[6],-0.0806% [at 18.6 µM]
same,"fluorescence, % of triamterene",[7],0.577% [at 18.6 µM]
same,"fluorescence, % of fluorescent control",[8],-0.153% [at 18.6 µM]
same,"fluorescence, % of fluorescein",[9],-0.0107% [at 18.6 µM]
same,activity change,[11],-0.0334% [at 18.6 µM]
same,"fluorescence, % of fluorescent control",[12],-0.165% [at 18.6 µM]
same,"fluorescence, % of fluorescent control",[14],-0.143% [at 18.6 µM]
same,"fluorescence, % of fluorescein control",[15],0.0841% [at 18.6 µM]
same,"fluorescence, % of fluorescent control",[16],0.0159% [at 18.6 µM]
same,Potency,[17],inactive
same,Potency,[19],inactive
NC(=O)Nc1ccc(Cl)cc1,Potency,[2],inactive
same,Potency,[18],inactive
same,Potency,[3],inactive
same,Potency,[4],inactive
same,Potency,[20],inactive
same,outcome,[5],inactive
same,outcome,[6],inactive
same,Potency,[7],inactive
same,outcome,[8],inactive
same,Potency,[10],inactive
same,outcome,[11],inactive
same,outcome,[12],inactive
same,outcome,[13],inactive
same,Potency,[14],inactive
same,outcome,[15],inactive
same,Potency,[16],inactive
same,Potency,[17],inactive
